# PubChem BioAssay (EPA / NIEHS)
# Inconclusive results are not listed. The source made the active and inactive calls. The calls were made as follows: active = hit-call score of the fitted dose curve at least 0.9, where 1 is the maximum; inconclusive = response in the unintended direction; inactive = score below 0.9.
# Columns and labels:
# [1] = biological target: Estrogen receptor (Homo sapiens) (UniProt P03372); assay: OT_ER_ERaERa_0480: Odyssey Thera (OT) 8-hour HEK293T Protein-Complementation Assay for Estrogen Receptor-alpha/-alpha Homodimer (AID 2283351);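 also: rise in fluorescence from reassembled reporter fragments on ERα LBD homodimer in nucleus or whole cell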
# Estrogen receptor (Homo sapiens), sequence (P03372 whole entry, looked up, the tested form may be a part): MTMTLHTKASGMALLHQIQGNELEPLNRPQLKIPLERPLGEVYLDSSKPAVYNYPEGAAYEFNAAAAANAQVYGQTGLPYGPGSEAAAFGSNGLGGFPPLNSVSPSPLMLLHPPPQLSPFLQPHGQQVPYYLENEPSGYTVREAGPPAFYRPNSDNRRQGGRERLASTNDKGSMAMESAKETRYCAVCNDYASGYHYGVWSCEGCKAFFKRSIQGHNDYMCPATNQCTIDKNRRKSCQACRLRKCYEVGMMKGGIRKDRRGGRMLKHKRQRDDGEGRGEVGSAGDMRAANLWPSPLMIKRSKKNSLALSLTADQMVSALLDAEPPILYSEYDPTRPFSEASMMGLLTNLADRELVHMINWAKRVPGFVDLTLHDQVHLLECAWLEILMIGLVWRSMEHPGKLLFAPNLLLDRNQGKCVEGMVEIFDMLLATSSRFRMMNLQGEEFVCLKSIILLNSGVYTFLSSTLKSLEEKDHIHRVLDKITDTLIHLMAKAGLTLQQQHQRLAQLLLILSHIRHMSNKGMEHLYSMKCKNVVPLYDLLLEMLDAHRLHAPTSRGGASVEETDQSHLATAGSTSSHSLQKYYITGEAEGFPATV
# How it was run: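 Cells were treated for 8 hours, then imaged on a laser scanning plate cytometer. Complementation of reporter fragments fused to the human ERα ligand-binding domain (residues 310-547) in HEK293T gave fluorescence, and gain of signal over vehicle was fitted.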
# [2] = biological target: T1, Estrogen receptor (Homo sapiens) + Estrogen receptor beta (Homo sapiens) (UniProt P03372+Q92731); assay: OT_ER_ERaERb_0480: Odyssey Thera (OT) 8-hour HEK293T Protein-Complementation Assay for Estrogen Receptor-alpha/-beta Heterodimer (AID 2283352)
# T1 sequence (P03372 whole entry, looked up, the tested form may be a part): as above
# T1 sequence (Q92731 whole entry, looked up, the tested form may be a part): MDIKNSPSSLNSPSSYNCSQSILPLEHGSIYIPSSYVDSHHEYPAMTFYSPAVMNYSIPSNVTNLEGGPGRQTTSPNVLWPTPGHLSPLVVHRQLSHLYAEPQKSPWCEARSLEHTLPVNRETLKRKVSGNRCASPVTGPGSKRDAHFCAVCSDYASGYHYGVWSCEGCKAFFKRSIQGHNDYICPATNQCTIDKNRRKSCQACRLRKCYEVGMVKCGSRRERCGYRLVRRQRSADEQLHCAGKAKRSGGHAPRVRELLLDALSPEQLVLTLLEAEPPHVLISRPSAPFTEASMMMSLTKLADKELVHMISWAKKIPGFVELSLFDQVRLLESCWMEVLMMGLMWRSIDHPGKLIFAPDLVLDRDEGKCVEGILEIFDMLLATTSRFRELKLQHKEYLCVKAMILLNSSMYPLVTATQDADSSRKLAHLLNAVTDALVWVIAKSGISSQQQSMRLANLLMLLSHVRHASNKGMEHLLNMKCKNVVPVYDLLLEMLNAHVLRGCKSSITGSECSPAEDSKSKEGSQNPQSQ
# How it was run: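 Fluorescence intensity readout from a protein-fragment complementation reporter in HEK293T; ER-alpha/ER-beta LBD heterodimer. Dosing 8 h. Gain-of-signal fit relative to DMSO negative control; laser scanning cytometry of whole-well cell population.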
# [3] = biological target: T1, Estrogen receptor (Homo sapiens) + Estrogen receptor beta (Homo sapiens); assay: OT_ER_ERaERb_1440: Odyssey Thera (OT) 24-hour HEK293T Protein-Complementation Assay for Estrogen Receptor-alpha/-beta Homodimer (AID 2283356);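 also: heteromer of ER alpha and ER beta binding domains; hits raise reporter fluorescence and both agonists and antagonists give an increase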
# How it was run: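 Readout: mean fluorescence intensity in nucleus (agonists) or nucleus plus cytoplasm (antagonists), read by laser scanning cytometer after 24 h compound exposure of HEK293T cells carrying ERα/ERβ LBD fragment-complementation constructs; DMSO baseline.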
# [4] = biological target: Estrogen receptor beta (Homo sapiens) (UniProt Q92731); assay: OT_ER_ERbERb_0480: Odyssey Thera (OT) 8-hour HEK293T Protein-Complementation Assay for Estrogen Receptor-beta/-beta Homodimer (AID 2283357);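 also: active means signal gain over DMSO baseline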
# Estrogen receptor beta (Homo sapiens), sequence (Q92731 whole entry, looked up, the tested form may be a part): as above
# How it was run: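 ER-beta LBD homodimer PCA stably expressed in HEK293T; 8 h compound exposure, then formaldehyde fixation and Draq5 staining. Gain in nuclear/cytoplasmic fluorescence intensity versus DMSO vehicle, read on laser scanning cytometer.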
# [5] = biological target: Peroxisome proliferator-activated receptor gamma (Homo sapiens) (UniProt P37231); assay: NVS_NR_hPPARg: NovaScreen (NVS) Nuclear Receptor Binding Assay for human Peroxisome Proliferator-activated Receptor gamma (PPARg) (AID 2283370)
# Peroxisome proliferator-activated receptor gamma (Homo sapiens), sequence (P37231 whole entry, looked up): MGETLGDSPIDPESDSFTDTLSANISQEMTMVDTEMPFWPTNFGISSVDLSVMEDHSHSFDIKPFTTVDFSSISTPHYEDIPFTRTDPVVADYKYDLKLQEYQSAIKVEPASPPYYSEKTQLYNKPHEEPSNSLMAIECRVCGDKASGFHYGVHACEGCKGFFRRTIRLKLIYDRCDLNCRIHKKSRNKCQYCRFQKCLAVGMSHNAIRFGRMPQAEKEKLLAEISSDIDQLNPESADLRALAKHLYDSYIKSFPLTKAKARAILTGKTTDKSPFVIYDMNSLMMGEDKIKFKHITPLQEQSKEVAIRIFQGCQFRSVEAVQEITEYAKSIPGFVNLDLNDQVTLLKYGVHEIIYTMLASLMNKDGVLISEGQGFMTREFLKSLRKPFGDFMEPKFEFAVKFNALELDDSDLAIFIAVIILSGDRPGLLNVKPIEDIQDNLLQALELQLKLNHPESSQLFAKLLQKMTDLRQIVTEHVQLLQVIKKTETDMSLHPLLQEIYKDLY
# How it was run: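 FP read-out, 2 h post-dose, cell-free extracted receptor protein. Signal loss vs DMSO negative control = binding activity. Single-conc duplicate HTS at 25 uM; concentration-response follow-up for actives.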
# [6] = biological target: Androgen Receptor/SRC-1 Co-activator, AR (gene 367) (UniProt P10275); assay: OT_AR_ARSRC1_0960: Odyssey Thera (OT) 16-hour HEK293T Protein-Complementation Assay for Androgen Receptor/SRC-1 Co-activator (AID 2283353);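 also: actives raise the signal above DMSO so potency reflects increased AR and SRC-1 complex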
# Androgen Receptor/SRC-1 Co-activator, AR (gene 367), sequence (P10275 whole entry, looked up, the tested form may be a part): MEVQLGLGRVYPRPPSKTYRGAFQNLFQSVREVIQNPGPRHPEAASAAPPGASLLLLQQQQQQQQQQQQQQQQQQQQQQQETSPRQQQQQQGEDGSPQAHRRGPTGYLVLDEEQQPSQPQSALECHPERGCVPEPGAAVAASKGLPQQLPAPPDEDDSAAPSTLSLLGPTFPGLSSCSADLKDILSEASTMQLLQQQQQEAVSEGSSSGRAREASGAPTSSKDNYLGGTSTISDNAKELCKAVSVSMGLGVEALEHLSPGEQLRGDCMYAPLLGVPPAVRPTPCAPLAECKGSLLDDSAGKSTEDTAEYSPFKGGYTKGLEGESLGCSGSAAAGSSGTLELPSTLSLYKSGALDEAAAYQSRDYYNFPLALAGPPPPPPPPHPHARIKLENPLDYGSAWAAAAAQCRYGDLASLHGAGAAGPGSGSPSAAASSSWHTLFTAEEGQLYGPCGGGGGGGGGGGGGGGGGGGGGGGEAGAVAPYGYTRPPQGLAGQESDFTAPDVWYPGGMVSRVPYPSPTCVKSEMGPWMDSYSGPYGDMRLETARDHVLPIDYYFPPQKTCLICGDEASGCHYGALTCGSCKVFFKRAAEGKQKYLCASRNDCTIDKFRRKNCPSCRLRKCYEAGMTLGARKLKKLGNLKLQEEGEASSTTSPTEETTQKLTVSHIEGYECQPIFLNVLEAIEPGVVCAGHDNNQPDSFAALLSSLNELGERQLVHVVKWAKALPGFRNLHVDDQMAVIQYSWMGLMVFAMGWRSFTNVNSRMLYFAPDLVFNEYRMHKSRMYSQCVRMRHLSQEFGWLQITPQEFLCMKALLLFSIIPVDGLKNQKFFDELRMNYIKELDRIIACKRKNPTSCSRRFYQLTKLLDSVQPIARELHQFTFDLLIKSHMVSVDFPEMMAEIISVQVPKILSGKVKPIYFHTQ
# How it was run: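 Stable HEK293T line carries AR and SRC-1 each linked to a Venus fragment; chemicals are applied for 16 h, cells imaged at two wavelengths, and the 488 nm nucleus/cytoplasm ratio is taken as the signal, rising relative to DMSO.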
# [7] = biological target: Androgen Receptor/SRC-1 Co-activator, AR (gene 367) (UniProt P10275); assay: OT_AR_ARSRC1_0480: Odyssey Thera (OT) 8-hour HEK293T Protein-Complementation Assay for Androgen Receptor/SRC-1 Co-activator (AID 2283354);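 also: hits raise the complementation signal above DMSO so AC50 marks enhancers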
# How it was run: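 Reconstituted split-Venus YFP signal from AR–SRC-1 interaction, read by imaging 8 h post-dose in stable HEK293T lines. The 488 nm nucleus-to-cytoplasm ratio (≥400 cells/image) was fitted upward against DMSO.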
# [8] = biological target: rat Mineralocorticoid Receptor (MR), Nr3c2 (gene 25672) (UniProt P22199); assay: NVS_NR_rMR: NovaScreen (NVS) Nuclear Receptor Binding Assay for rat Mineralocorticoid Receptor (MR) (AID 2283355)
# How it was run: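 Primary HTS ran in duplicate at a single 25 uM concentration, with concentration-series follow-up for actives. Receptor source: adrenalectomized rat brain supernatant, cell-free. Radioligand displacement read by scintillation at 24 h, relative to DMSO baseline.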
# [9] = biological target: Glucocorticoid receptor (Homo sapiens) (UniProt P04150); assay: NVS_NR_hGR: NovaScreen (NVS) Nuclear Receptor Binding Assay for human Glucocorticoid Receptor (GR) (AID 2283363);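 also: activity is loss of specific radioligand binding signal relative to DMSO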
# How it was run: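 Compounds first tested in duplicate at 25 uM, actives followed up in concentration series. Binding to extracted GR protein measured as competitive radioligand displacement, filter scintillation read 16 h post-dosing, normalised to DMSO.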
# [10] = biological target: guinea pig Sigma Receptor, Non-selective Binding, SIGMAR1 (gene 100135589) (UniProt Q60492); assay: NVS_OR_gSIGMA_NonSelective: NovaScreen (NVS) Nuclear Receptor Binding Assay for guinea pig Sigma Receptor, Non-selective Binding (AID 2283367)
# guinea pig Sigma Receptor, Non-selective Binding, SIGMAR1 (gene 100135589), sequence (Q60492 whole entry, looked up): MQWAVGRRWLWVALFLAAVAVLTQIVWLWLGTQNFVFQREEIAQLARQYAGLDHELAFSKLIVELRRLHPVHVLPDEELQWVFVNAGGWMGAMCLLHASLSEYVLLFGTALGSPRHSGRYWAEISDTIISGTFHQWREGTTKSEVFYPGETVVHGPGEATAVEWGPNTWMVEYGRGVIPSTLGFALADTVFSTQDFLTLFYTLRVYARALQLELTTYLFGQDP
# How it was run: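 Guinea pig brain membrane sigma sites were labelled with a radioligand, and bound radioactivity was counted after filtration 1 h post-dose. Compounds were screened at 25 uM in duplicate, then retested as concentration series when active.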
# [11] = tested on: guinea pig Dopamine Transporter (DAT), gene 100714898; assay: NVS_TR_gDAT: NovaScreen (NVS) Transporter Assay for guinea pig Dopamine Transporter (DAT) (AID 2283369);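 also: active compounds lower bound radioligand signal relative to DMSO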
# How it was run: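 Cell-free striatal membrane prep (guinea pig), 2 h exposure, filtration + scintillation readout of radioligand binding. Single-point 25 uM duplicate; actives rerun singleton, top conc 50 uM.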
# [12] = biological target: human Dopamine Transporter (DAT), SLC6A3 (gene 6531) (UniProt Q01959); assay: NVS_TR_hDAT: NovaScreen (NVS) Transporter Assay for human Dopamine Transporter (DAT) (AID 2283374);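 also: activity means loss of bound radioligand signal relative to DMSO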
# human Dopamine Transporter (DAT), SLC6A3 (gene 6531), sequence (Q01959 whole entry, looked up): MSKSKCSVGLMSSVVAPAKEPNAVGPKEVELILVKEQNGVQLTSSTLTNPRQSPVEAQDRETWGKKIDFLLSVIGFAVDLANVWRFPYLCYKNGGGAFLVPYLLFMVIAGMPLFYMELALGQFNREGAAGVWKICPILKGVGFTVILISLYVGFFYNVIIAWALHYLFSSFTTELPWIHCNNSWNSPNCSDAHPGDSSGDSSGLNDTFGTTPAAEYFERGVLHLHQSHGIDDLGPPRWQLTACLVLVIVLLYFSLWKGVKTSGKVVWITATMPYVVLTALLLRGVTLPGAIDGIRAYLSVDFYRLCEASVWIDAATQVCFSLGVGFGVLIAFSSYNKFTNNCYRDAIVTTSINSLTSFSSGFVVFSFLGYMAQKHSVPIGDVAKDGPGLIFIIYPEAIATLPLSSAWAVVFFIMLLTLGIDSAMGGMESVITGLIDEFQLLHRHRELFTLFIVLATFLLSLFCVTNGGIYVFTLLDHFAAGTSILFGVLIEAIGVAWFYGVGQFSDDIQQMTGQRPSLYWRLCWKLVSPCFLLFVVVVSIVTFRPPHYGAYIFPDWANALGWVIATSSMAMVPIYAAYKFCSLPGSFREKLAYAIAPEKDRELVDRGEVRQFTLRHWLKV
# How it was run: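 Duplicate single-point screening at 25 uM preceded concentration-series follow-up of actives. Binding was measured by competitive displacement of a radioligand from DAT protein, filter-counted by scintillation 1 h after dosing. Decrease relative to DMSO taken as activity.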
# [13] = biological target: Norway rat Vesicular Monoamine Transporter (VMAT2), neurotransmitter transporter, Slc18a2 (gene 25549) (UniProt Q01827); assay: NVS_TR_rVMAT2: NovaScreen (NVS) Transporter Assay for Norway rat Vesicular Monoamine Transporter (VMAT2), neurotransmitter transporter (AID 2283376);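 also: actives lower the bound radioligand signal below the DMSO level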
# How it was run: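 Using rat forebrain membranes, specific radioligand binding to VMAT2 was measured by filtration and scintillation counting after 1 hour. Chemicals screened at 25 uM in duplicate, actives retested in concentration series, DMSO baseline.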
# [14] = biological target: Nuclear receptor subfamily 1 group I member 2 (Homo sapiens) (UniProt O75469); assay: NVS_NR_hPXR: NovaScreen (NVS) Nuclear Receptor Binding Assay for human Pregnane X Receptor (PXR) (AID 2283365);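 also: a drop in FRET signal versus DMSO baseline means the compound binds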
# Nuclear receptor subfamily 1 group I member 2 (Homo sapiens), sequence (O75469 whole entry, looked up): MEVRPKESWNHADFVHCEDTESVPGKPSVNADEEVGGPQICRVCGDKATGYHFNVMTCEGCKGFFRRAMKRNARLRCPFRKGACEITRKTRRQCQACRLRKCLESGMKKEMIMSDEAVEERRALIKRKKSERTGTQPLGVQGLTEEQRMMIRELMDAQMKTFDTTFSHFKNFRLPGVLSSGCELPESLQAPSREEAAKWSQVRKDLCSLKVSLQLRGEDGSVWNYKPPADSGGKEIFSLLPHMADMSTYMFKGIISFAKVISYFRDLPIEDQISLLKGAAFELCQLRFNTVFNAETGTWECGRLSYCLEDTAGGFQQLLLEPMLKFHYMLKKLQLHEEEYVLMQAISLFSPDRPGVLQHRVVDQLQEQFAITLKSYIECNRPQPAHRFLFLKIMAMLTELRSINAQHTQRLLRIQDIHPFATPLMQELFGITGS
# How it was run: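 TR-FRET signal read at 2 h in a cell-free human PXR binding format. DMSO served as negative control and baseline; activity scored as signal loss. Single-concentration duplicate screen (25 uM), then concentration-response follow-up.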
# [15] = biological target: human Peroxisome Proliferator-activated Receptor alpha (PPARa), PPARA (gene 5465) (UniProt Q07869); assay: NVS_NR_hPPARa: NovaScreen (NVS) Nuclear Receptor Binding Assay for human Peroxisome Proliferator-activated Receptor alpha (PPARa) (AID 2283359);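 also: activity means loss of TR-FRET signal versus DMSO baseline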
# How it was run: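 Loss of TR-FRET binding signal relative to DMSO was measured 1 h after chemical addition to extracted receptor protein. Chemicals were first tested in duplicate at 25 uM, and actives were followed up in concentration series.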
# [16] = biological target: rat Androgen Receptor (AR), Ar (gene 24208) (UniProt P15207); assay: NVS_NR_rAR: NovaScreen (NVS) Nuclear Receptor Binding Assay for rat Androgen Receptor (AR) (AID 2283366)
# How it was run: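 Actives from a duplicate single-concentration (25 uM) primary run went on to concentration series. Displacement of radioligand was counted by filtration and scintillation, 18 h post-dose, using prostate extracts from testosterone-pretreated rats, with DMSO as baseline.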
# [17] = biological target: rat Serotonin Transporter (SERT), Slc6a4 (gene 25553) (UniProt P31652); assay: NVS_TR_rSERT: NovaScreen (NVS) Transporter Assay for rat Serotonin Transporter (SERT) (AID 2283375)
# How it was run: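 Radioligand displacement, filter scintillation readout; rat forebrain membrane prep, 1 h post-dose. Single-conc 25 uM duplicate screen, then concentration-response on actives. Loss of signal vs DMSO baseline.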
smiles,measurement,setting,value
CCOCn1c(-c2ccc(Cl)cc2)c(C#N)c(Br)c1C(F)(F)F,outcome,[1],inactive
same,AC50,[2],16.9 µM (active)
same,AC50,[3],12.4 µM (active)
same,AC50,[4],17.3 µM (active)
same,outcome,[5],inactive
O=S1OC[C@@H]2[C@H](CO1)[C@]1(Cl)C(Cl)=C(Cl)[C@@]2(Cl)C1(Cl)Cl (stereo partly drawn),outcome,[1],inactive
same,outcome,[6],inactive
same,outcome,[7],inactive
same,AC50,[5],14.9 µM (active)
CCOP(=O)(OCC)OC(=CCl)c1ccc(Cl)cc1Cl,outcome,[8],inactive
same,AC50,[9],25 µM (active)
same,AC50,[10],10.9 µM (active)
same,AC50,[11],25 µM (active)
same,AC50,[12],25 µM (active)
same,AC50,[13],10.9 µM (active)
O=C(CCl)Nc1ccccc1,outcome,[1],inactive
same,AC50,[6],28.2 µM (active)
same,AC50,[7],59.5 µM (active)
same,outcome,[3],inactive
same,outcome,[14],inactive
same,outcome,[5],inactive
COC(=O)Nc1cccc(OC(=O)Nc2cccc(C)c2)c1,outcome,[4],inactive
CCOC(=O)CCN(SN(C)C(=O)Oc1cccc2c1OC(C)(C)C2)C(C)C,AC50,[10],15.8 µM (active)
CC1CC(=O)O1 (stereo not drawn),outcome,[13],inactive
CC(C)(C)c1ccccc1O,AC50,[4],50 µM (active)
same,outcome,[15],inactive
same,outcome,[11],inactive
same,outcome,[12],inactive
O=[N+]([O-])c1ccc(Nc2ccccc2)cc1,AC50,[11],4.24 µM (active)
same,AC50,[12],5.62 µM (active)
CCCCCCCCCCBr,AC50,[10],0.87 µM (active)
Nc1c(Oc2ccccc2)cc(O)c2c1C(=O)c1ccccc1C2=O,outcome,[16],inactive
CC1(C)[C@H](C(=O)O[C@H](C#N)c2cccc(Oc3ccccc3)c2)[C@@H]1/C=C(\Cl)C(F)(F)F,outcome,[4],inactive
O=C1C=CC(=O)c2ccccc21,AC50,[9],4.63 µM (active)
same,outcome,[16],inactive
same,AC50,[11],5.42 µM (active)
same,AC50,[17],28.9 µM (active)
Cc1ccc(OP(=O)(Oc2ccc(C)cc2C)Oc2ccc(C)cc2C)c(C)c1,AC50,[12],17.4 µM (active)
